Bioassay records: PubChem BioAssay, several laboratories
This is a sample that favours compounds with a hit; in the whole collection about 4.6% have one here.
SKKanGAS inh: blocks kanamycin growth of S. pyogenes SKKanGAS strain; BacTiter-Glo, 6 h; inhibition, % at 7.5 µM; 300,000 compounds, 1.3% hits;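 active = mean replicate score, as percent of positive control median, at least 50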;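 note: strain carries kanamycin resistance gene driven by streptokinase promoter and grows in 40 µg/ml kanamycin; loss of luminescence reflects streptokinase promoter inhibition or plain growth inhibition; 0% = median of DMSO wells and 100% = positive control at its reference dose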
PfHsp90 set2: growth inhibition of yeast expressing Plasmodium Hsp90; inhibition, % at 9.4 µM; S. cerevisiae expressing PfHsp90, BacTiter-Glo ATP, 48 h; yeast lacking PDR1 and PDR3 efflux regulators; 310,000 compounds, 0.32% hits;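 active = every replicate shows inhibition above about 80%, whatever the replicate mean, limit read from the data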;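 note: 0% = DMSO neutral controls and 100% = 20 µM radicicol positive controls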
tim23-1 inh: inhibits growth of tim23-1 mutant yeast; inhibition, % at 20 µM; 330,000 compounds, 1.3% hits; S. cerevisiae tim23-1 growth, BacTiter-Glo luminescence, 24 h;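 active = growth inhibition of the mutant yeast at or above 50%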;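 note: temperature-sensitive mutant grown at 25 °C; plate controls were DMSO-treated mutant yeast for no effect and medium wells lacking yeast for full effect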
tim10-1 inh: tim10-1 yeast growth inhibition; S. cerevisiae tim10-1 ts strain growth, BacTiter-Glo, 24 h; inhibition, % at 20 µM; 330,000 compounds, 2.2% hits; AID 463190;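 active = inhibition of at least 40%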;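 note: mutant grown at 25 °C; 0% = DMSO wells with yeast and 100% = wells holding no yeast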
V-ATPase pH: yeast V-ATPase proton transport regulation by pHLuorin | S. cerevisiae, pHLuorin cytosolic pH fluorescence | response, % at 10 µM | 350,000 compounds, 0.37% hits; in the data active = response mostly above about 7.3%, no sharp cut-off; inactive = mostly below about 5.4%; note: actives read high
TIM10 inh: growth inhibitors of TIM10 yeast strain | S. cerevisiae TIM10 strain growth, BacTiter-Glo luminescence, 24 h | inhibition, % at 10 µM | 330,000 compounds, 1.4% hits;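 active = inhibition of 40% or more at the single tested concentration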;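 note: wild-type TIM10 isogenic control strain grown at permissive 25 °C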
Numbers without * were called inactive; nt = not tested or not shown; ! = a repeat was not active.

SMILES | SKKanGAS inh | PfHsp90 set2 | tim23-1 inh | tim10-1 inh | V-ATPase pH | TIM10 inh
CCc1ccc(/C=C/C(=O)c2cc(Br)ccc(=O)c2O)cc1 | 105.9* | 65.5 | 11.5 | 17.9 | -5.4 | 15.5
CCOC(=O)C1=C(C)N(c2ccc(C)c(C)c2)C(=O)/C1=C\c1ccco1 | -3.6 | -15.7 | 32.4 | 27.2 | 4.5 | 23.8
CCCCn1c(N)c(N(CC(C)C)C(=O)CSc2ccccc2C)c(=O)[nH]c1=O | 9.3 | -28.9 | -11.9 | -9.4 | 4.3 | -9.7
N[C@@H](Cc1cc(I)c(Oc2ccc(O)c(I)c2)c(I)c1)C(=O)O | 62.1*! | -11.4 | 31.4 | 19.8 | 1.3 | 11.0
CN(C)/C=C/C(=O)c1ccc2noc(-c3cccc(F)c3)c2c1 | -2.5 | 107.1* | 18.9 | 25.6 | -12.0 | -1.5
O=C1C2C3C=CC(C3)C2C(=O)N1CN(Cc1ccccc1)CN1C(=O)C2C3C=CC(C3)C2C1=O (stereo not drawn) | 5.1 | 113.1* | 28.2 | 22.5 | -0.9 | 4.9
COc1ccc(O)c(C(=O)CC(=O)c2ccccc2C)c1 | 60.1* | -14.7 | 21.6 | -44.3 | -0.6 | 5.2
Cc1ccc(C)c(NC(=O)CN(C)C(C)C(=O)N2CC(C)CC(C)C2)c1 (stereo not drawn) | nt | nt | 32.0 | 22.5 | 1.8 | 11.5
CN(CC(=O)Nc1c(Cl)cccc1Cl)C(=O)CCNS(=O)(=O)c1ccccc1C(F)(F)F | -7.1 | nt | 2.2 | -9.4 | -2.9 | -4.1
C/C(CC(=O)Nc1cc(C)ccn1)=N\NC(=O)c1cccc(C)c1O | 5.1 | 101.1* | 2.3 | 18.7 | 3.2 | -9.0
NC1CCN(c2c(F)cc3c(=O)c(C(=O)O)cn(C4CC4)c3c2Cl)C1 (stereo not drawn) | 73.9* | 8.2 | -0.4 | 20.6 | -1.2 | -3.6
CN(C(=O)CN1C(=O)C2C3CC(C(Br)C3Br)C2C1=O)C1CCCCC1 (stereo not drawn) | -2.3 | 24.7 | 10.1 | -1.6 | -2.5 | 15.3
Cc1sc2cc3c(c(C(=O)c4ccccc4)[n+]2c1C)-c1cccc2cccc-3c12 | 55.1* | nt | nt | nt | nt | nt
C/C=C/c1ccc(O)c(OC)c1 | nt | -19.9 | 20.9 | 37.4 | -4.9 | 3.4
CN(Cc1ccccc1)C(=O)c1ccc(NC(=O)Cc2ccc(NC(=O)C3CCN(S(=O)(=O)c4cccc([N+](=O)[O-])c4)CC3)cc2)cc1 | nt | 7.8 | nt | nt | 0.8 | nt
CC(C)(C)[C@@H]1CCC(=O)N(CC[C@H](Sc2ccccc2)c2ccccc2)CC1 | 79.1* | -2.5 | 23.5 | 27.1 | -0.8 | 26.3
Cc1csc2c(N3CCN(S(=O)(=O)c4ccc(Cl)cc4)CC3)ncnc12 | 4.1 | 9.8 | 8.7 | 12.2 | -4.5 | 13.1
CCCCCCc1cc2cc(S(=O)(=O)c3ccc(Cl)cc3)c(=O)oc2cc1O | 6.2 | 102.3* | 8.6 | 6.7 | -3.8 | 13.5
Clc1ccc(Nc2ncnc3c2cnn3-c2ccccc2)cc1 | 81.0* | -13.9 | 0.6 | -19.0 | -0.7 | -15.9
Cc1cc(C)cc(NC(=S)NCCSc2ccc(Cl)cc2)c1 | 49.8* | -49.3 | 24.1 | 30.4 | 1.8 | 27.2
COc1ccc(OCc2cc(C(=O)NC(C)Cn3cncn3)no2)c(Cl)c1 (stereo not drawn) | -8.5 | 7.7 | -9.2 | 1.8 | -9.5 | -2.8
CCCCN(C(=O)c1c(CC)noc1C)c1c(N)n(CCC)c(=O)[nH]c1=O | -7.0 | -21.9 | -12.9 | -15.5 | 2.5 | -6.0
COc1ccc(CN2CCNC(=O)C2CC(=O)N(C)C2CCOCC2)c(F)c1 (stereo not drawn) | -1.3 | 14.4 | 12.8 | -3.5 | 2.8 | 2.2
CCC(=O)NNC(=S)NC(=O)c1ccc(C)cc1 | 22.1 | 8.8 | -26.2 | -5.7 | 1.4 | 8.4
C=CCN(CC=C)C(=O)C(=O)c1ccn(-c2c(C)csc2C(=O)OC)c1 | -0.1 | 7.7 | 14.9 | 15.8 | 0.0 | 17.6
SMILES | SKKanGAS inh | PfHsp90 set2 | tim23-1 inh | tim10-1 inh | V-ATPase pH | TIM10 inh
CN(C)CC/C=C1\c2ccccc2Sc2ccc(Cl)cc21 | 1.8 | 0.3 | -9.7 | 39.4 | 4.9 | 16.5
CC(=O)Nc1ccc(S(=O)(=O)N2CCC(NC(=O)C(Cc3ccccc3F)NC(C)=O)CC2)cc1 (stereo not drawn) | 3.7 | 12.7 | -3.4 | 4.7 | 0.0 | 8.2
CCCc1nc(SCC(=O)N2CCCCCC2)c2c(=O)n(C)c(=O)n(C)c2n1 | 50.1* | nt | nt | nt | nt | nt
CC(C)(C)NC(=O)C(=O)NNC(=O)c1cccc(F)c1 | -20.4 | -0.3 | -4.2 | 12.4 | 2.0 | 4.3
CCCCCOc1ccc(C2C(C(=O)c3ccc(C)o3)=C(O)C(=O)N2c2cc(C)on2)cc1 (stereo not drawn) | 81.4* | 13.7 | 21.9 | 25.1 | -1.7 | 5.6
CCOc1ccc(-c2nnc(NC(=O)c3ccc(OCC(C)C)c(OC)c3)o2)cc1 | 115.2* | -119.8 | 19.7 | 16.3 | -0.5 | 17.6
COC(=O)c1ccccc1-c1c2ccc(=N)cc-2oc2cc(N)ccc12 | nt | 5.1 | 7.6 | 13.6 | 454.2* | 14.0
Cn1c(=O)c2c(nc(CN3CCOCC3)n2CCCO)n(C)c1=O | 1.6 | nt | 9.6 | 9.6 | -1.4 | 5.5
Cc1cc(C(=O)N2CCN(c3ccc([N+](=O)[O-])cc3)CC2)co1 | 11.5 | nt | 16.3 | 19.4 | 1.8 | 0.0
Cc1ccc(OCCn2c(NC(=O)c3ccco3)nc3ccccc32)cc1 | 65.7* | -16.3 | -1.9 | -34.1 | -6.9 | -3.7
CCOc1ccc2nc(NC(=O)c3ccccn3)sc2c1 | 80.8* | 21.4 | -0.3 | 10.6 | -2.0 | 16.0
COc1ccc(/C=C(\C#N)C(=O)Nc2cccc3ncccc23)cc1OC | -5.4 | -23.0 | 48.2 | 35.2 | 1.6 | 35.5
C/C(=N\Nc1nc2ccccc2[nH]1)c1ccc2c(c1)OCO2 | 58.4* | -7.0 | 15.9 | -48.2 | -0.8 | -1.3
COc1c(N2CCN(C(=S)Nc3ccc(F)cc3)C(C)C2)c(F)cc2c(=O)c(C(=O)O)cn(C3CC3)c12 (stereo not drawn) | 115.3* | -7.6 | 5.1 | 12.2 | 0.9 | 10.8
CC1=NN(c2ccccc2)C(=O)C1=Cc1ccccc1 | nt | nt | nt | nt | 1.7 | nt
O=S(=O)(c1ccccc1)N1CCN=C1SCc1c(F)cccc1Cl | 64.1* | -0.9 | 30.2 | 16.8 | -1.1 | -6.8
CC1CCN(C(=O)COC(=O)Cc2c[nH]c3ccccc23)CC1 | 38.9 | -12.6 | 11.6 | 2.2 | 13.1* | 8.7
O=C(O)c1ccccc1C(=O)Nc1ccc(Br)c(C(F)(F)F)c1 | 1.6 | 9.7 | -8.6 | 6.0 | 3.0 | 3.6
Cc1cc(C)c(C(=O)Nc2ccc(Br)c(C(F)(F)F)c2)c(C)c1 | 71.6* | 19.1 | 24.2 | 29.0 | -4.3 | 33.1
Oc1ccc(/C=N/N2CCN(C3c4ccccc4-c4ccccc43)CC2)cc1 | -0.2 | -24.6 | 2.7 | 15.8 | -0.1 | 12.9
N#C/C(=C\c1ccc(O)cc1)C(=O)N1CCCC1 | -5.8 | 10.7 | 18.8 | -3.3 | 0.2 | 5.5
